From PubChem
NPSR antag: antagonists of human neuropeptide S receptor cAMP signaling; Potency, µM (series often up to 38.3 µM), for inactives: top-dose activity change, negative = inhibition, most hits filed as inhibitors; 1% of 220,000 active; Q6W5P4; CHO-NPSR cells, cAMP TR-FRET, antagonist mode; note: nearly all actives have a fitted effect of over 50% in size
VP16 counter: counter-screen for ROR gamma inhibitors: Gal4-VP16 reporter | Drosophila S2 Gal4-VP16 UAS-luciferase, luminescence, 20 h | Potency, µM (highest dose often 53.6 µM), for inactives: at the top dose activity, negative = inhibition, most hits filed as inhibitors | 3.5% of 310,000 active | AID 2546;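 note: Gal4-VP16 expression switched on by copper sulfate through the metallothionein promoter; nearly all actives have a fitted effect of over 50% in size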
B2AR arrestin: beta2AR (human) beta-arrestin recruitment activity | beta-arrestin recruitment to beta2AR, cell-based reporter | Potency, µM (top dose mostly 46.1 µM), without a hit: at the highest dose activation, actives largely listed as activators | 0.02% of 330,000 active | AID 492947;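 note: 0% = DMSO controls and full agonism = EC100 isoproterenol or metaproterenol; nearly all actives have a fitted effect of over 65% in size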
Target sequence (P07550 whole entry, looked up): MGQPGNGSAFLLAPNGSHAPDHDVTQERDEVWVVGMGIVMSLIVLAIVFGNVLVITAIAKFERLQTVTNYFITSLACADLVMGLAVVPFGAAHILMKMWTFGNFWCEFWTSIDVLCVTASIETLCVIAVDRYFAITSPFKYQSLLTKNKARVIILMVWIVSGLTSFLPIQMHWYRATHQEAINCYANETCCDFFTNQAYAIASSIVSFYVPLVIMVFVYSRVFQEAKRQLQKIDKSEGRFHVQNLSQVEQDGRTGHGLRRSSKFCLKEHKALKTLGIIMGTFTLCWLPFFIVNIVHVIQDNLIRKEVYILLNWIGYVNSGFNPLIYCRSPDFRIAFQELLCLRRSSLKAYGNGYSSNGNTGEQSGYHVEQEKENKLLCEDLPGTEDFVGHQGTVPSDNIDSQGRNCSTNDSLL
RORg inh: ROR gamma (mouse) transcription inhibition. AID 2551. 5.4% of 310,000 active. Potency, µM (highest dose often 53.6 µM), without a hit: at the highest dose activity change, negative = inhibition, hits mostly inhibitors. Drosophila S2 Gal4-RORgamma UAS-luciferase reporter, 20 h; note: nearly all actives have a fitted effect of over 60% in size
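Drosophila S2 cells stably expressing Gal4-DBD/mouse RORγ fusion under metallothionein promoter plus UAS-luciferase; compound 1 h, then 700 uM CuSO4 induction for 20 h at ambient temperature; inhibition read as reduced luminescence.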
* hit, by the source's call; ? = inconclusive; . = no result shown; [ ] = dose if it differs, or a comment. The list is not random: actives were taken first. Their share in the collection is about 5.7%. Calls come from the whole dose curve; as a rule, active = well fitted curve in the direction sought with a large enough effect; inconclusive = small, poorly fitted or top-dose-only effect, or another doubt; inactive = no such curve, though single readings can be large; an effect the other way counts as inactive or inconclusive. Unless noted, % is set by controls: 0 for no effect and ±100 for the full control effect; potency is the fitted concentration of half-maximal effect.

SMILES | NPSR antag | VP16 counter | B2AR arrestin | RORg inh
CC(C)Cn1c(-c2nn(C)cc2Cl)n[nH]c1=S | -8%[46.1 µM] | ? | 0% | 11µM*
CC(C)C[C@H](NC(=O)c1[nH]cnc1C(=O)N[C@H](C)c1ccccc1)C(=O)OCc1ccccc1 | 54% | 5µM* | -1% | 6.3µM*
NC(=S)N1CCCc2ccccc21 | -14% | ? | 0% | 6.3µM*
COC(=O)N1CCC[C@@]2(CCN(Cc3cc(C(F)(F)F)cc(C(F)(F)F)c3)C2)C1 | . | -7% | . | 13%
COc1ccc(Cl)cc1C(=O)O/N=C(\N)c1ccccn1 | . | -13% | -1% | 32%
C(=N\Nc1nc(Nc2ccccc2)nc(N2CCOCC2)n1)/c1c[nH]c2ccccc12 | -21%[46.1 µM] | -8% | 0% | -29%
Cn1c(=O)n(C)c2cc(/C=N/NC(=S)NCc3ccccc3)ccc21 | -6% | ? | -1% | 10µM*
CCOc1ccc(N(CC(=O)NC2CCCCC2)C(=O)CCCC(=O)Nc2ccccn2)cc1 | . | -15% | 0% | 2%
O=C(CC(=O)c1ccccc1)Nc1cc(C(F)(F)F)ccc1Cl | -15%[46.1 µM] | ? | 0% | ?
COCC(=O)N(CCc1ccc(OC)c(OC)c1)Cc1nc2ccccc2c(=O)[nH]1 | 14%[46.1 µM] | -13% | 0% | -32%
Cc1cc(C)nc(NS(=O)(=O)c2ccc(NC(=O)CSc3nc(-c4ccccc4)c(C#N)c(=O)[nH]3)cc2)n1 | 4µM* | -10% | 0% | 18%
Cc1cc(NC(=O)CN2CCOCC2)n(-c2ccccc2)n1 | -7% | -28% | 1% | -4%
CN1/C(=C\C=N\NC(=O)c2ccc(O)cc2)C(C)(C)c2ccccc21 | -4% | 2.5µM* | 0% | 4.5µM*
COc1ccc(C(=O)Oc2cccc3cccnc23)cc1[N+](=O)[O-] | ? | 3.2µM* | 10% | 2.2µM*
CCn1c(SCc2ccc(Cl)cc2)nc2nc3c(cc2c1=O)CCCC3 | 35% | ? | -1% | 13µM*
CC(C)[C@H](NC(=O)OC(C)(C)C)[C@@H](O)CC(=O)OC(C)(C)C | . | -3%[10 µM] | . | -14%[10 µM]
COc1ccc(NC(=O)O/N=C/c2c(C)nn(C(C)(C)C)c2C)cc1 | 9% | 11µM* | 0% | 2.5µM*
CC(=O)N1CCc2cc(S(=O)(=O)NCCC(=O)NCCc3ccc(C)cc3)ccc21 | 2%[46.1 µM] | 3.5µM* | 0% | ?
CS(=O)(=O)c1cccc(-c2nnc(NC(=O)CCS(=O)(=O)c3ccccc3)o2)c1 | . | . | 0% | .
N#CC1=C(S)N(c2ccccc2)C2(CCCCC2)NC1=O | -1% | ? | 0% | 13µM*
COc1ccc(-c2cc3cccc(OC)c3oc2=O)cc1 | . | ? | 0% | 10µM*
COc1ccc(-c2nc3cnc(OC)nc3n(CCc3ccccc3)c2=O)cc1 | . | 4% | . | 0%
O=c1c(-c2cccc(Cl)c2)nc2cncnc2n1Cc1ccccc1Cl | . | 0% | . | -20%
COc1cc(C(=O)Nc2cc3c(cc2N2CCCCC2)n(C)c(=O)n3C)cc(OC)c1OC | . | 8% | -1% | ?
Cc1cc(=O)[nH]c(-n2nc(C)cc2C)n1 | 0%[46.1 µM] | 3.2µM* | -1% | 1.6µM*
SMILES | NPSR antag | VP16 counter | B2AR arrestin | RORg inh
COc1cc(OC)cc(C(=O)NCCC(c2ccccc2)c2ccccc2)c1 | . | 12% | 4% | 24%
Cc1cc(SC(C)C(=O)NCC(=O)Nc2ccc(F)c(F)c2F)nc2ccccc12 (stereo unspecified) | -31% | ? | 0% | 10µM*
C=CCn1c(NCc2ccco2)nc2ccccc21 | . | 18% | -1% | 16%
Cc1cc(Cl)ccc1OCc1n[nH]c(=S)n1C1CCCCC1 | -6%[46.1 µM] | 2.5µM* | 0% | 0.79µM*
Cc1onc(-c2c(F)cccc2Cl)c1C(=O)Nc1cccc2nsnc12 | -28%[46.1 µM] | 0% | 0% | 0%
O=c1c2ccc(Cl)cc2[nH]c(=S)n1Cc1cccnc1 | -18%[46.1 µM] | ? | 0% | 5µM*
c1ccc(-c2nc(-c3ccccc3)c(NC3CCCCC3)o2)cc1 | . | 1% | . | -1%
NC(=O)c1nnn(-c2nonc2N)c1-c1ccc([N+](=O)[O-])cc1 | 2% | 13% | 0% | -34%
Cc1ccc(C(C)C)c(OCC(O)CN2CCc3ccccc3C2)c1 (stereo unspecified) | . | 22µM* | 0% | -6%
Cc1ccsc1/C=N/Nc1ccc(C(=O)O)cc1 | . | 0.22µM* | 0% | 1.1µM*
Cc1ccn2cc(-c3ccc(Br)cc3)nc2c1 | 12% | ? | -1% | 8.9µM*
CNc1ccccc1C(C)(C)c1cc(-c2cccc(Br)c2)no1 | -8% | 16µM* | 0% | ?
COc1c(C)cccc1C(=O)NCc1ccc2c(c1)OCO2 | . | 3% | -1% | 10%
COC(=O)c1ccc(NC(=O)CSc2nc(=O)n3cccc(C)c3n2)cc1 | . | . | -1% | .
CCN1CCN(Cc2ccc(NC(=O)c3ccc(C)c(NC(=O)C(=O)c4c[nH]c5ccccc45)c3)cc2C(F)(F)F)CC1 | ? | ? | -1% | 13µM*
CCOc1cccc(-c2c(C(=O)N/N=C/c3cccs3)nnn2-c2nonc2N)c1 | . | 11µM* | -1% | 7.1µM*
O=[N+]([O-])c1cccc2ccc(/C=C/c3ccc(Cl)cc3)nc12 | ? | -11% | -1% | -10%
CCOc1ccc(NC(=O)c2cccc(OC(=S)N3CCC(C)CC3)c2)cc1 | -18%[46.1 µM] | 1% | 4% | -25%
O=C(NNC(=O)c1ccc(Br)o1)c1csc(N2CCOCC2)n1 | . | . | 0% | .
CC(=O)Oc1cccc(N2C(=O)c3ccc(C(=O)O)cc3C2=O)c1 | -6%[46.1 µM] | -7% | 0% | -38%
C=CCOC(=O)N[C@H](/C(C(=O)OC)=C(\C)NCc1ccccc1)c1ccc(C)cc1 | . | 2% | . | -17%
CCCC[C@H]1CCCO[C@@](C(=O)NCc2ccc(C)o2)(C(F)(F)F)C1 | . | 5% | . | -18%
COC(=O)CCCSc1nccn1-c1ccccc1 | 6% | -14% | 0% | 0%
O=C(CSc1nnc(CNC(=O)c2cccs2)o1)Nc1ccccc1C(F)(F)F | . | -4% | 0% | -12%
CCn1c(SCC(=O)c2ccc(C)cc2)nnc1-c1ccoc1C | -27%[46.1 µM] | 16µM* | -1% | ?
